According to PubChem BioAssay (Tox21):
Inconclusive results are not listed. The source made the active and inactive calls. Unless noted, calls come from the whole dose curve; as a rule, active = well fitted curve in the direction sought with a large enough effect in the repeat runs; inconclusive = weak or mixed curves; inactive = no such curve, though single readings can be large; an effect the other way counts as inactive or inconclusive.

How the values were obtained:
[1] = qHTS assay to identify small molecule agonists of the vitamin D receptor (VDR) signaling pathway - cell viability counter screen (AID 743224); note: % is set by controls: 0 for no effect and ±100 for the full control effect; nearly all actives have a fitted effect of over 50% in size
Method in brief: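 VDR-bla cells, 4 h after plating, exposed to compounds for 16 h at 37C; viability then read in the same wells as CellTiter-Glo luminescence after 30 min at room temperature, following the bla FRET read.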

[2] = qHTS assay to identify small molecule antagonists of the vitamin D receptor (VDR) signaling pathway - cell viability counter screen (AID 743225); note: % is set by controls: 0 for no effect and ±100 for the full control effect; nearly all actives have a fitted effect of over 50% in size
Method in brief: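 HEK293T VDR-bla; cpd + 1a,25-(OH)2D3 3 nM final, 16 h 37C/5% CO2; B/G FRET substrate 2 h RT; then CellTiter-Glo 30 min RT, luminescence.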

[3] = qHTS assay to identify small molecule agonists of the NFkB signaling pathway (AID 1159509; active = well fitted curve in the direction sought with a large enough effect in the signal ratio in the repeat runs, not every such curve was filed as active; the % refers to the signal ratio; note: % is set by controls: 0 for no effect and ±100 for the full control effect)
Method in brief: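 ME-180 NFkB-bla, 2,000 cells/well, overnight plating; cpd pinned in DMSO, 5 h 37 C; B/G FRET substrate 1.5 h RT; ex 405, em 460/530 nm.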

[4] = qHTS assay to identify small molecule agonists of the NFkB signaling pathway - cell viability counter screen (AID 1159515; calls by dose curve; note: % is set by controls: 0 for no effect and ±100 for the full control effect; nearly all actives have a fitted effect of over 55% in size)
Method in brief: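 NFkB-bla ME-180 cells, 2,000/well, plated overnight at 37 C; compound added for 5 hr at 37 C. Viability read in the same wells as the bla reporter, by CellTiter-Glo luminescence after 30 min at room temperature.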

[5] = qHTS assay to identify small molecule agonists of the endoplasmic reticulum stress response signaling pathway (AID 1159516; active = well fitted activation curve with a large enough effect in the signal ratio in the repeat runs, not every such curve was filed as active; the % refers to the signal ratio; note: % is set by controls: 0 for no effect and ±100 for the full control effect)
Method in brief: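 CellSensor ESRE-bla HeLa cells, 1,500 per well, plated overnight, then exposed to compounds for 5 hr at 37 C. Beta-lactamase reporter read with LiveBLAzer B/G FRET substrate after 2 hr at room temperature, 405 nm excitation, 460 and 530 nm emission.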

[6] = qHTS assay to identify small molecule agonists of the endoplasmic reticulum stress response signaling pathway - cell viability counter screen (AID 1159517; calls by dose curve;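 note: HeLa cells carrying an ER stress response element beta-lactamase reporter; % is set by controls: 0 for no effect and ±100 for the full control effect; nearly all actives have a fitted effect of over 50% in size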)
Method in brief: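 HeLa cells carrying an ESRE-driven beta-lactamase reporter receive compound for 5 hr at 37 C. Cell viability is then gauged with CellTiter-Glo by luminescence, 30 min at room temperature.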

[7] = qHTS assay to identify small molecule antagonists of the retinoid-related orphan receptor gamma (ROR-gamma) signaling pathway - cell viability counter screen (AID 1159520); note: % is set by controls: 0 for no effect and ±100 for the full control effect; nearly all actives have a fitted effect of over 50% in size
Method in brief: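 Cytotoxicity was read from cellular ATP (CellTiter-Glo luminescence) after 16 hr at 37 C with 1 uM doxycycline induction. The inducer was added 2 hr after compound transfer to Tet-on ROR gamma CHO cells.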

[8] = target: Nuclear receptor ROR-gamma (Homo sapiens) (UniProt P51449); experiment: qHTS assay to identify small molecule antagonists of the retinoid-related orphan receptor gamma (ROR-gamma) signaling pathway (AID 1159521)
Method in brief: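 Cells were plated, rested 4 h at 37 C, exposed to compounds for 2 h, then given 1 uM final doxycycline hyclate to induce RORγ expression. After 16 h, ONE-Glo luminescence from the ROR response element reporter was measured.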

[9] = qHTS assay to identify small molecule agonists of the AP-1 signaling pathway - cell viability counter screen (AID 1159525; calls by dose curve; note: nearly all actives have a fitted effect of over 55% in size)
Method in brief: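 Luminescent ATP readout (Cell Titer Glo, 30 min RT), normalised to DMSO and tetra n-octyl ammonium bromide controls. Cells were ME-180 AP-1-bla in 0.5% dialyzed FBS Opti-MEM, with a 5 h, 37 °C compound exposure.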

[10] = qHTS assay to identify small molecule agonists of the AP-1 signaling pathway (AID 1159526; calls by dose curve; note: % is set by controls: 0 for no effect and ±100 for the full control effect)
[11] = target: Retinoic acid receptor RXR-alpha (Homo sapiens) (UniProt P19793); experiment: qHTS assay to identify small molecule agonists of the RXR signaling pathway (AID 1159527; calls by dose curve; note: % is set by controls: 0 for no effect and ±100 for the full control effect; nearly all actives have a fitted effect of over 35% in size)
Sequence of Retinoic acid receptor RXR-alpha (Homo sapiens) (P19793 whole entry, looked up): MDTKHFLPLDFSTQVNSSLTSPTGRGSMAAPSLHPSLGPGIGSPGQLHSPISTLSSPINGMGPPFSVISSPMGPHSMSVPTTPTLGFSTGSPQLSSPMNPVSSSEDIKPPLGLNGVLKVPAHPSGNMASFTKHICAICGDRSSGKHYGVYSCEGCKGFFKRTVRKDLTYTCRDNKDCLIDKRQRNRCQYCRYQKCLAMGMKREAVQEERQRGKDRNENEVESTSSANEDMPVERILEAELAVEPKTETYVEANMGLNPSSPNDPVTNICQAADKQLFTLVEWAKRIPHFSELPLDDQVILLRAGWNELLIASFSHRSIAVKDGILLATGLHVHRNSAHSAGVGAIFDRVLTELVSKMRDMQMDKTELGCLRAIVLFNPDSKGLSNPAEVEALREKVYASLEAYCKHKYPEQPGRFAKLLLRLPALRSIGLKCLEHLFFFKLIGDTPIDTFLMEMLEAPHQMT
Method in brief: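 Cells plated at 2,000/well, rested 5 hr at 37 C, pin-dosed with DMSO compound solutions, incubated 16 hr, then loaded with B/G FRET substrate for 2 hr at RT before dual-emission fluorescence reading.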

[12] = qHTS assay to identify small molecule agonists of the RXR signaling pathway - cell viability counter screen (AID 1159529)
Method in brief: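 Steps: seed RXR-alpha-UAS-bla HEK 293T cells in assay medium containing 2% charcoal-stripped FBS; incubate 5 hr; add compounds in DMSO; incubate 16 hr at 37 C; after the bla read, add CellTiter-Glo and read luminescence at 30 min.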

[13] = qHTS assay to identify small molecule antagonists of the retinoid acid receptor (RAR) signaling pathway - cell viability counter screen (AID 1159551); note: % is set by controls: 0 for no effect and ±100 for the full control effect; nearly all actives have a fitted effect of over 35% in size
Method in brief: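 C3RL4 RARE-luciferase cells, 1,000/well, incubated overnight, then dosed with compound plus 1 uM retinol (final). After 6 hr at 37 C, viability read by CellTiter-Glo ATP luminescence following 30 min at room temperature.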

[14] = qHTS assay to identify small molecule agonists of the retinoic acid receptor (RAR) signaling pathway (AID 1159553); details: C3RL4 RARE luciferase reporter, agonist, 6 h; activation: at 73.3 µM (top of the series); note: % is set by controls: 0 for no effect and ±100 for the full control effect
Method in brief: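 C3RL4 RARE-luciferase cells were seeded at 1,000/well and grown overnight at 37 C, then exposed to compounds for 6 hr at 37 C, 5% CO2. Luciferase reagent was added and luminescence was read after 30 min at room temperature.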

[15] = qHTS assay to identify small molecule antagonists of the estrogen related receptor (ERR) signaling pathway from Tox21 library - cell viability counter screen (AID 1224834); note: % is set by controls: 0 for no effect and ±100 for the full control effect; nearly all actives have a fitted effect of over 30% in size
Method in brief: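 ERR reporter cells, 2,000 per well, rested 6 h, then exposed to compound in DMSO for 17.5 hours at 37 C. Viability read as fluorescence after 30 min with CellTiter-Fluor.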

[16] = target: Luciferin 4-monooxygenase (Photinus pyralis) (UniProt P08659); experiment: qHTS assay to identify small molecule inhibitors of firefly luciferase (AID 1224835); note: % is set by controls: 0 for no effect and ±100 for the full control effect; nearly all actives have a fitted effect of over 25% in size
Sequence of Luciferin 4-monooxygenase (Photinus pyralis) (P08659 whole entry, looked up): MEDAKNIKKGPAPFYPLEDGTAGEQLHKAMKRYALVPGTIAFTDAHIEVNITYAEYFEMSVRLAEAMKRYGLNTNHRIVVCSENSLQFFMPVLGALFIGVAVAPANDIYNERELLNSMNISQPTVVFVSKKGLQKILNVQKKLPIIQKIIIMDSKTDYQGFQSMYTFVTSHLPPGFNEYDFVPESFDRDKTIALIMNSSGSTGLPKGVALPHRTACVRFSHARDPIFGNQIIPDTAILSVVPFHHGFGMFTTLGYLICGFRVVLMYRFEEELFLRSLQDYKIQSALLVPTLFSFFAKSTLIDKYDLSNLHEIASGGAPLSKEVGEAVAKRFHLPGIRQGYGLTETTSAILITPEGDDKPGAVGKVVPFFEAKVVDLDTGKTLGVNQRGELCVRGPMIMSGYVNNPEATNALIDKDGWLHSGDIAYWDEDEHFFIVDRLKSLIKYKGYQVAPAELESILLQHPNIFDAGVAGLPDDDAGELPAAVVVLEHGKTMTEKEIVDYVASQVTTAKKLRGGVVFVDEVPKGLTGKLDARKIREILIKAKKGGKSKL
Method in brief: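 Inhibition of purified Photinus luciferase is measured by luminescence. Substrate levels (D-luciferin, ATP) sit at their KM values. Each compound is tested in a concentration series.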

[17] = qHTS assay to identify small molecule agonists of the constitutive androstane receptor (CAR) signaling pathway - cell viability counter screen (AID 1224836); note: % is set by controls: 0 for no effect and ±100 for the full control effect; nearly all actives have a fitted effect of over 45% in size
Method in brief: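 Cells were seeded and incubated 4 hrs. Compounds were added across 15 concentrations together with PK11195 at 0.75 uM final. Plates were incubated 23 hrs at 37 C. CellTiter-Fluor was added and fluorescence measured.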

[18] = qHTS assay to identify small molecule antagonists of the constitutive androstane receptor (CAR) signaling pathway - cell viability counter screen (AID 1224837); note: % is set by controls: 0 for no effect and ±100 for the full control effect; nearly all actives have a fitted effect of over 45% in size
Method in brief: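 HepG2 cells stably carrying hCAR and CYP2B6-2.2kb reporter, stimulated with 50 nM CITCO and compounds at 15 concentrations for 23 h at 37 C. Viability measured by CellTiter-Fluor fluorescence.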

[19] = qHTS assay to identify small molecule antagonists of the retinoic acid receptor (RAR) signaling pathway (AID 1159552)
Method in brief: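 Retinol at 1 uM final stimulated RARE-luciferase expression in C3RL4 cells exposed to test compounds for 6 hr at 37 C. Reduced luminescence, read 30 min after detection reagent, indicated pathway antagonism.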

[20] = target: Nuclear receptor subfamily 1 group I member 3 (Homo sapiens) (UniProt Q14994); experiment: qHTS assay to identify small molecule antagonists of the constitutive androstane receptor (CAR) signaling pathway (AID 1224838); note: % is set by controls: 0 for no effect and ±100 for the full control effect; nearly all actives have a fitted effect of over 40% in size
Sequence of Nuclear receptor subfamily 1 group I member 3 (Homo sapiens) (Q14994 whole entry, looked up): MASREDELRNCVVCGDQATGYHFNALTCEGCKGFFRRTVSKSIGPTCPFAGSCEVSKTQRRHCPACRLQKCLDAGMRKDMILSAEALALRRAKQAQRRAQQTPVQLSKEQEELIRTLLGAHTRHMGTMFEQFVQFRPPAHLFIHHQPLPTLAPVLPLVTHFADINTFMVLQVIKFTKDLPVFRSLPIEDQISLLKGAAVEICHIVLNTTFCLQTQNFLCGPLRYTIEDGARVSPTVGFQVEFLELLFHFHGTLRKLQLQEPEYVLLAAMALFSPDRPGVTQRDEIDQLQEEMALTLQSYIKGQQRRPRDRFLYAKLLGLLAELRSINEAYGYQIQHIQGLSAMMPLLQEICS
Method in brief: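 HepG2 cells stably carrying hCAR and a CYP2B6-2.2kb luciferase reporter, seeded 4 hrs before compound (15 concentrations). Stimulated with 50 nM CITCO for 24 hr at 37 C. ONE-Glo luminescence read after 30 min at room temperature.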

C=CCOc1c(Br)cc(C(C)(C)c2cc(Br)c(OCC=C)c(Br)c2)cc1Br
inactive: outcome [1] | outcome [2] | outcome [3] | outcome [4] | outcome [5] | outcome [6] | outcome [7] | outcome [8] | outcome [9] | outcome [10] | Potency [11] | outcome [12] | outcome [13] | Potency [14] | Potency [15] | Potency [16] | outcome [17] | Potency [18]

O=c1[nH]c(=O)c2[nH]c(=O)[nH]c2[nH]1
inactive: activity change, negative = cytotoxicity [1] -0.867% [at 13.2 µM] | viability change, negative = cytotoxic [2] 18.1% [at 6.95 µM] | activation [3] -0.0901% [at 6.95 µM] | activity, negative = cytotoxic [4] 1.31% [at 6.95 µM] | activation [5] -2.27% [at 6.95 µM] | activity change, negative = cytotoxicity [6] -24.3% [at 6.95 µM] | activity, negative = cytotoxicity [7] -0.126% [at 8.39 µM] | activity change, negative = inhibition [8] 25.7% [at 8.39 µM] | viability change, negative = cytotoxic [9] 10.8% [at 6.97 µM] | activation [10] -0.69% [at 6.97 µM] | activation [11] 3.02% [at 6.98 µM] | activity change, negative = cytotoxicity [12] 9.18% [at 6.97 µM] | activity change, negative = cytotoxicity [13] -0.439% [at 8.39 µM] | activation [14] 0.0515% [at 8.36 µM] | viability change, negative = cytotoxic [15] -1.5% [at 8.39 µM] | viability change, negative = cytotoxic [17] -1.86% [at 8.39 µM] | activity change, negative = cytotoxicity [18] -10.7% [at 8.39 µM]

C1=C\CC/C=C\CC/1
inactive: outcome [1] | outcome [2] | outcome [3] | outcome [4] | outcome [5] | outcome [6] | outcome [7] | outcome [8] | outcome [9] | outcome [10] | Potency [11] | outcome [12] | Potency [19] | Potency [14] | Potency [15] | Potency [16] | outcome [17] | Potency [18] | Potency [20]

CC1CCC(C(C)(C)S)C(=O)C1 (stereo not given)
inactive: outcome [1] | outcome [2] | outcome [3] | outcome [4] | outcome [5] | outcome [6] | outcome [7] | outcome [8] | outcome [9] | outcome [10] | Potency [11] | outcome [12] | Potency [19] | Potency [14] | Potency [15] | Potency [16] | outcome [17] | Potency [18]

Oc1ccccc1Cc1ccccc1O
inactive: outcome [2] | outcome [3] | outcome [4] | outcome [5] | outcome [6] | outcome [7] | outcome [8] | outcome [9] | outcome [10] | Potency [11] | outcome [12] | Potency [19] | Potency [14] | Potency [15] | Potency [16] | outcome [17] | Potency [20]

FC(F)(F)/C(=N\OCC1OCCO1)c1ccc(Cl)cc1
inactive: outcome [1] | outcome [2] | outcome [3] | outcome [4] | outcome [5] | outcome [6] | outcome [7] | outcome [8] | outcome [9] | outcome [10] | outcome [12] | outcome [13] | Potency [19] | Potency [14] | Potency [15] | Potency [16] | Potency [18] | Potency [20]

CCCCOC(=O)C(C)OC(=O)CCC (stereo not given)
inactive: outcome [1] | outcome [2] | outcome [3] | outcome [4] | outcome [5] | outcome [6] | outcome [7] | outcome [8] | outcome [9] | outcome [10] | Potency [11] | outcome [12] | Potency [14] | Potency [15] | Potency [16] | outcome [17] | Potency [18]

C=C[C@@H](C)CCC=C(C)C
inactive: outcome [1] | outcome [3] | outcome [4] | outcome [5] | outcome [6] | outcome [7] | outcome [8] | outcome [9] | outcome [10] | Potency [11] | outcome [12] | Potency [14] | Potency [15] | Potency [16] | outcome [17] | Potency [18]
